The campaign covered roughly 5,500 compounds. About 2,000 (36%) were called active. Inconclusive results (about 18%) are left out. Cut-off read from the data, not from the text of the source: active = normalized growth mostly below about 0.91 (no sharp cut-off); inconclusive = no clear call, values can overlap the other calls; inactive = mostly above about 0.92. The list shows a part of the results.
Assay: chemical genetic growth profiling, strain panel (AID 1159580);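 note: tested at 20 µM; growth read once vehicle control cultures reached saturation at 30 °C; 1 = growth at the plate median or of vehicle wells; lower values mean less growth of the strain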
Details: S. cerevisiae deletion strains, growth OD
[1] = locus YAL013W, strain DEP1, hits give low values
[2] = locus YMR263W, strain SAP30, hits give low values
[3] = locus YNL153C, strain GIM3, hits give low values

Measured: normalized growth

Cc1ccc(N=Cc2cccs2)cc1Cl
inactive: [1] 1.01 | locus YBR229C, strain ROT2, hits give low values 0.998 | locus YCL061C, strain MRC1, hits give low values 1.03 | locus YDL101C, strain DUN1, hits give low values 1 | locus YDR150W, strain NUM1, hits give low values 0.982 | locus YEL061C, strain CIN8, hits give low values 1 | locus YGR078C, strain PAC10, hits give low values 1 | locus YHR030C, strain SLT2, hits give low values 1.04 | locus YHR087W, strain rtc3, hits give low values 0.999 | locus YJR043C, strain POL32, hits give low values 1.02 | locus YJR075W, strain HOC1, hits give low values 1.01 | locus YKL190W, strain CNB1, hits give low values 0.998 | locus YLR039C, strain RIC1, hits give low values 0.991 | locus YLR058C, strain SHM2 (second series), hits give low values 1.01 | locus YLR085C, strain ARP6, hits give low values 1.05 | locus YLR262C, strain YPT6, hits give low values 1 | locus YML094W, strain GIM5, hits give low values 1 | locus YMR219W, strain ESC1, hits give low values 0.998 | [2] 1 | locus YNL128W, strain TEP1, hits give low values 1 | [3] 1 | locus YNL298W, strain CLA4 (second series), hits give low values 1.04 | locus YNL322C, strain KRE1, hits give low values 1.01 | locus YNR030W, strain Alg12, hits give low values 1.02 | locus YOL006C, strain TOP1, hits give low values 1.06 | locus YPL055C, strain LGE1, hits give low values 1 | locus YPL241C, strain CIN2, hits give low values 1.05 | locus YPR135W, strain CTF4, hits give low values 1.01

O=C(O)CC1CCCc2ccccc2C1O (centres undefined)
inactive: [1] 1.01 | locus YAL040C, strain CLN3, hits give low values 1.09 | locus YCL061C, strain MRC1 (second series), hits give low values 0.999 | locus YDR363W, strain ESC2, hits give low values 1.02 | locus YER002W, strain NOP16, hits give low values 1.01 | [2] 0.997 | [3] 1 | locus YNL175C, strain NOP13, hits give low values 1.01 | locus YNL197C, strain WHI3, hits give low values 1.01 | locus YNL224C, strain SQS1, hits give low values 1.01 | locus YOR083W, strain WHI5 (second series), hits give low values 1.02
